Here are results for 7 compounds from PubChem BioAssay (NCATS).

Structures are written as SMILES. Several values for one entry are separate records, joined by “and”; a condition that tells them apart may be missing. Equal values may be shown once. Results filed as inconclusive are left out. Activity calls are given as the source filed them. Unless noted, calls come from the whole dose curve; as a rule, active = well fitted curve in the direction sought with a large enough effect; inconclusive = small, poorly fitted or top-dose-only effect, or another doubt; inactive = no such curve, though single readings can be large; an effect the other way counts as inactive or inconclusive. Where only a bound is given, the exact number is not on record here.

Assay [1] can be described thus: AP1 Signaling Pathway (AID 357; active = well fitted curve in either direction with a large enough effect, not every such curve was filed as active; note: % is set by controls: 0 for no effect and ±100 for the full control effect). As to conditions: ME-180 AP-1-bla reporter, EGF-induced, beta-lactamase ratio, 5 h; at 38 µM (top of the series). Put shortly:
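AP-1-bla ME-180 cells with beta-lactamase reporter under AP-1 response element, stimulated with EC50 EGF; compounds titrated, 5 hours at 37 degrees Celsius. CCF4 read at 460/530 nm ratio; positive and negative modulators judged by AC50.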

Assay [2] has as its target Cytochrome P450 1A2 (Homo sapiens) (UniProt P05177). In words: p450-cyp1a2 (AID 410; calls by dose curve; note: potency is the fitted concentration of half-maximal effect). Particulars: recombinant CYP1A2, luciferin-ME demethylation, luminescence; series mostly up to 57 µM. Put shortly: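 O-Demethylation of luciferin 6' methyl ether by human CYP1A2 is monitored as luciferase luminescence. Substrate sits at Km (100uM); enzyme is 20nM. Values are scaled to 57 uM furafylline as maximal inhibition.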

The nature of assay [3]: NFAT Signaling Pathway (AID 444; active = well fitted curve in either direction with a large enough effect, not every such curve was filed as active;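 note: carbachol stimulus at about its EC50 of 1 µM final; % is set by controls: 0 for no effect and ±100 for the full control effect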). As to conditions: Jurkat NFAT-bla M1, carbachol, beta-lactamase ratio, 5 h; at 38 µM (top of the series). Put shortly:
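Jurkat cells carrying an NFAT-driven β-lactamase reporter and co-transfected muscarinic M1 receptor were treated with compound plus carbachol (1 uM final, an EC50 level) for 5 h at 37 °C. CCF4 loading followed for 1 h at RT; 460/530 nm ratio gave %activity.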

Assay [4] in a line: Stat Signaling Pathway (AID 446; active = well fitted curve in either direction with a large enough effect, not every such curve was filed as active;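 note: ME-180 cervical cancer cells given 40 pM IL-6 alongside compound; SIE-controlled beta-lactamase reporter measured as 460/530 nm FRET emission ratio; % is set by controls: 0 for no effect and ±100 for the full control effect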). As to conditions: ME-180 (cervical carcinoma) SIE beta-lactamase reporter, IL-6 stimulated, 5 h; at 38 µM (top of the series). Put shortly:
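Overnight-plated ME-180 cells bearing a STAT Inducible Element beta-lactamase reporter; 5 h co-exposure to compound and 40 pM IL-6; values normalized to 300 pM IL-6 and 125 nM JAK inhibitor controls.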

The target of assay [5] is Glucocorticoid receptor (Homo sapiens) (UniProt P04150). Description: GR-GFP Redistribution (AID 450;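 active = compounds whose dose series gives a full or clear partial fitted curve of increased nuclear translocation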; note: potency is the fitted concentration of half-maximal effect). Particulars: U2OS GR-GFP nuclear translocation, laser cytometry, 2 h.
Assay [6] shares this target. In words: GR-EFC Redistribution (AID 451; calls by dose curve; note: potency is the fitted concentration of half-maximal effect). As to conditions: CHO-K1 GR-EFC translocation, beta-gal luminescence, 2 h. Put shortly: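 CHO-K1 cells stably expressing nuclear-localized β-gal enzyme acceptor and GR fused C-terminally to the enzyme donor fragment; ligand-driven nuclear translocation restores β-gal by complementation. Compounds titrated up to 46 uM final, 2 h at 37 °C; luminescence read.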

In assay [7] the target is 3',5'-cyclic-AMP phosphodiesterase 4B (Homo sapiens) (UniProt Q07343). In words: qHTS Assay for Inhibitors of PDE-IV (AID 607; active = well fitted activation curve with a large enough effect in the main read-out, with a control signal flat, not every such curve was filed as active; note: % of control where 0% means no effect). As to conditions: HEK293 ACTOne CNG channel cells, membrane potential fluorescence; series mostly up to 22.9 µM. Put shortly: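 Live HEK293 cells with a modified cyclic nucleotide-gated (CNG) channel report intracellular cAMP via membrane-potential dye fluorescence (ex 535/em 590 nm). Endogenous PDE-IV was targeted. Compounds were tested at up to 22.9 uM final; RO 20-1724 100 uM served as control.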
For orientation: qHTS replaces the single test concentration by a dilution series.

Assay [8] addresses Guanine nucleotide-binding protein G(i) subunit alpha-1 (Homo sapiens) (UniProt P63096). Description: qHTS Assay for Inhibitors of RGS12 GoLoco Motif Activity (Green Fluorophore) (AID 879).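 Note: 0% = labeled peptide with Gαi1 and full inhibition = labeled peptide alone without protein; negative values mean loss of peptide binding seen as reduced polarization.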 As to conditions: Galphai1/FITC-RGS12 GoLoco peptide, fluorescence polarization; series mostly up to 57.1 µM. Put shortly:
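A drop in FITC polarization marked displacement of the FITC-tagged RGS12 GoLoco peptide (10 nM) from Gαi1 (50 nM). Compounds were incubated 10 min at room temperature in Tris pH 7.5 buffer containing 150 mM NaCl, 0.1 mM GDP and 0.05% NP40; unlabeled peptide titration served as control.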

The target in assay [9] is Cytochrome P450 2C19 (Homo sapiens) (UniProt P33261). Description: qHTS Assay for Inhibitors and Substrates of Cytochrome P450 2C19 (AID 899). Note: potency is the fitted concentration of half-maximal effect; nearly all actives have a fitted effect of over 60% in size. As to conditions: recombinant CYP2C19, luciferin-H EGE luminescence; series mostly up to 57.1 µM. Put shortly:
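NADPH-dependent conversion of Luciferin-H EGE (10uM, at KM) by 5nM enzyme in 50mM KPO4, 60 min at 37C following 10 min compound preincubation. Stopped with luciferin detection buffer; luminescence read after 20 min.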

The nature of assay [10]: qHTS Assay for Identification of Small Molecule Agonists for Thrombopoietin (TPO) Signaling Pathway (AID 917). Note: % is set by controls: 0 for no effect and ±100 for the full control effect. As to conditions: TPO signaling pathway reporter cells, agonist qHTS, stimulated with TPO at its EC50; series mostly up to 38.5 µM. The gist of the method: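 Cell-based luciferase reporter screen. Mouse Ba/F3 line stably expressing human TPO receptor; IL-3 removed overnight before plating. Co-treatment with compound and EC50 TPO (26 pM), 24 hrs at 37 C, then luminescence.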

Assay [11] addresses Pyruvate kinase (Leishmania mexicana) (UniProt Q27686). Description: qHTS Validation Assay for Inhibitors of Leishmania Mexicana Pyruvate Kinase (AID 945).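 Note: 0% = DMSO only neutral control wells.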 As to conditions: purified L. mexicana pyruvate kinase, enzyme activity, E451W mutant enzyme; series mostly up to 57.5 µM. Put shortly:
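Read-out: luminescence from PKLight stop/detection reagent, data normalized to DMSO. Reaction: 0.2 nM E451W LmPYK, 0.5 mM PEP, 0.1 mM ADP, pH 7.2, 1 h room temperature.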

Assay [12] addresses Alpha-galactosidase A (Homo sapiens) (UniProt P06280). In words: Counterscreen for Glucocerebrosidase Inhibitors: qHTS Assay for Human alpha-Galactosidase at pH 4.5 (AID 992). Note: 0% is about no effect. As to conditions: purified enzyme, fluorogenic substrate; series mostly up to 76.9 µM. The gist of the method: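 Each compound is preincubated briefly with 2 nM enzyme before substrate addition (80 uM); plates then sit 20 min at ambient temperature, are quenched with 1M NaOH/1M glycine, and read fluorometrically.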
(The purpose of a counterscreen is to sort out artefacts and off-target activity.)

The target of assay [13] is alpha-glucosidase (Oryza sativa, rice) (UniProt Q653V4). Description: Counterscreen for Glucocerebrosidase Inhibitors: qHTS Assay for Rice alpha-Glucosidase at pH 5.0 (AID 997).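 Note: 0% = full activity with enzyme and -100% = basal without enzyme.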 As to conditions: rice alpha-glucosidase enzyme activity; series mostly up to 76.9 µM. Put shortly:
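Endpoint fluorogenic assay at pH 5.0: compounds (0.7 nM to 77 uM) titrated against 4 nM rice enzyme and 400 uM 4-MU-alpha-glucoside for 20 min at room temperature; NaOH/glycine stop, read ex 365/em 440 nm, Hill-fitted AC50.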

The target of assay [14] is DNA dC->dU-editing enzyme APOBEC-3G (Homo sapiens) (UniProt Q9HC16). Description: qHTS for inhibitors of Vif-A3G interactions: Validation (AID 588379). Note: 0% is about no effect. As to conditions: Vif-A3G protein interaction assay; series mostly up to 46.1 µM. The gist of the method: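 Yellow fluorescence (Ex 488, Em 500-530) of Vif-coexpressing HeLa A3G-eYFP cells, scanned by Acumen cytometer, reports blocked A3G degradation. Cells plated at 700/well overnight at 37 deg C before compound addition, then a further overnight compound incubation at 37 deg C.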

Assay [15] concerns Zika virus NS2B-NS3 protease. In words: Primary screen GU AMC qHTS for Zika virus inhibitors (AID 1347154).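 Note: 0% = no-inhibitor control and -100% = no-enzyme control; nearly all actives have a fitted effect of over 70% in size.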 Particulars: Zika NS2B-NS3 unlinked protease, AMC fluorogenic substrate; series mostly up to 54.1 µM. The gist of the method: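 Unlinked Zika NS2B hydrophilic domain/NS3 protease domain noncovalent complex (25 nM final) in 10 mM Tris-HCl pH 8.0, 0.01% Tween 20, with AMC peptide substrate. Fluorescence (ex 340, em 450 nm) change over 15 min, room temperature; percent inhibition fitted to 4-parameter Hill equation.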

Assay [16] in a line: Primary qHTS for small molecule stabilizers of the endoplasmic reticulum resident proteome: Secreted ER Calcium Modulated Protein (SERCaMP) assay (AID 1508630). Note: potency is the fitted concentration of half-maximal effect. Particulars: SH-SY5Y GLuc-SERCaMP (Gaussia luciferase released on ER calcium loss) secretion, thapsigargin, luminescence; series mostly up to 38.4 µM. Put shortly: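 The SH-SY5Y reporter protocol was run at 3 concentrations up to 38.3 uM (primary) or 11 concentrations (follow-up): 16 h compound, 100 nM thapsigargin for 4 h, then extracellular luciferase luminescence.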

For assay [17], the target named is Cytochrome P450 3A4 (Homo sapiens) (UniProt P08684). Description: qHTS Assay for Activators of Cytochrome P450 3A4 (AID 885). Note: nearly all actives have a fitted effect of over 65% in size. Particulars: recombinant CYP3A4, Luciferin-PPXE luminescence, 60 min; series mostly up to 57.1 µM. The gist of the method:
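Using 20nM recombinant human CYP3A4 in potassium phosphate (200mM), substrate Luciferin-PPXE at 25uM, luminescent luciferin detection followed a 60-min RT NADPH reaction; data scaled to 57 uM ketoconazole.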

Assay [18] deals with Mitogen-activated protein kinase 10 (Mus musculus) (UniProt Q61831). In words: JNK3 AlphaScreen Assay (AID 530; active = well fitted curve in either direction with a large enough effect, not every such curve was filed as active). Particulars: JNK3 lysate, c-Jun phosphorylation; series mostly up to 57.1 µM. The gist of the method: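 Phosphorylation of biotinylated GST-cJun(1-79) at Ser73 is measured by AlphaScreen proximity luminescence. Enzyme is JNK3 in HepG2 lysates activated with interleukin-1beta and tumor necrosis factor alpha; ATP is 10 uM final.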
(In general: In Alpha technology, singlet oxygen from a donor bead excites a nearby acceptor bead.)

Assay [19] concerns the target Ubiquitin carboxyl-terminal hydrolase 1 (Homo sapiens) (UniProt O94782). Description: Inhibitors of USP1/UAF1: Pilot qHTS (AID 504865).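 Note: rhodamine fluorescence freed from ubiquitin-rhodamine substrate followed over time; top concentration of the series differs between compounds; % is set by controls: 0 for no effect and ±100 for the full control effect; nearly all actives have a fitted effect of over 35% in size.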 As to conditions: purified USP1/UAF1, Ub-rhodamine cleavage fluorescence; series mostly up to 114 µM. Put shortly: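 In 50mM HEPES pH 7.8 containing 0.5mM EDTA, 1mM TCEP, 0.1 mg/ml BSA and 0.01% Tween-20, 1nM USP1/UAF1 is exposed to compound for 15 min, then Ub-Rho (150nM final) is added and fluorescence is read over time.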

The nature of assay [20]: qHTS Assay for Lipid Storage Modulators (AID 1519; calls by dose curve). As to conditions: Drosophila S3 cells, BODIPY lipid droplet/cell ratio, laser cytometry, cells loaded with oleic acid; for activity change, negative = inhibition: at 57.5 µM (top of the series). The gist of the method:
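Cells seeded at 5,000 per well were treated with compounds over a concentration series and loaded with oleic acid (400 uM, as added). Lipid droplet fluorescence (488 nm excitation, 500-530 nm channel) was read by laser-scanning cytometry and normalized to 20 uM Triacsin C.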

Setting [21] is: measured here: cell count channel max response.
Setting [22] is: measured here: lipid channel max response.

Cytochrome P450 1A2 (Homo sapiens), sequence (P05177 whole entry, looked up): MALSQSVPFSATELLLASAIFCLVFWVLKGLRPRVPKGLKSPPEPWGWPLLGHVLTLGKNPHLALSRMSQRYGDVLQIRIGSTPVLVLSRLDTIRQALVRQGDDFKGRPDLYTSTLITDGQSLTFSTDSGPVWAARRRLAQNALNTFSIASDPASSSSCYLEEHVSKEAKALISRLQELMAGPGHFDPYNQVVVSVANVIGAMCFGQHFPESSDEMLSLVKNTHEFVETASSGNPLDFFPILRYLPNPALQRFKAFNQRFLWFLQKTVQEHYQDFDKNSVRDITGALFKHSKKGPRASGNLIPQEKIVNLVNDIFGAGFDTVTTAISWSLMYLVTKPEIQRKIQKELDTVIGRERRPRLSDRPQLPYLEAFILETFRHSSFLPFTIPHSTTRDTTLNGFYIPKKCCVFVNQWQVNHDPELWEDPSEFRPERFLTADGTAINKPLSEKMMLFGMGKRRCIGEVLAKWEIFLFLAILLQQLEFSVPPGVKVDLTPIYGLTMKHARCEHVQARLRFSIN
DNA dC->dU-editing enzyme APOBEC-3G (Homo sapiens), sequence (Q9HC16 whole entry, looked up): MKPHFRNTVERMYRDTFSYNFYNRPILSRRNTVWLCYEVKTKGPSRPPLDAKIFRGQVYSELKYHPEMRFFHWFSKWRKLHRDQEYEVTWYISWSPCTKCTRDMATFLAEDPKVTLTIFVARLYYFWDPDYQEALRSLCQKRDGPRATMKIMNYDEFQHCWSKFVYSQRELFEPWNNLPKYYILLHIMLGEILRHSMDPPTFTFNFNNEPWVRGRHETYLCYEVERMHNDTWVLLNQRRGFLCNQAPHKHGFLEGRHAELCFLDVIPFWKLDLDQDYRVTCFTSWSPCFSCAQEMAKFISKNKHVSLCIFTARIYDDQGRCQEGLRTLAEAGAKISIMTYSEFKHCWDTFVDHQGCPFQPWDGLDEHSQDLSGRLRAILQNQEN
Glucocorticoid receptor (Homo sapiens), sequence (P04150 whole entry, looked up, the tested form may be a part): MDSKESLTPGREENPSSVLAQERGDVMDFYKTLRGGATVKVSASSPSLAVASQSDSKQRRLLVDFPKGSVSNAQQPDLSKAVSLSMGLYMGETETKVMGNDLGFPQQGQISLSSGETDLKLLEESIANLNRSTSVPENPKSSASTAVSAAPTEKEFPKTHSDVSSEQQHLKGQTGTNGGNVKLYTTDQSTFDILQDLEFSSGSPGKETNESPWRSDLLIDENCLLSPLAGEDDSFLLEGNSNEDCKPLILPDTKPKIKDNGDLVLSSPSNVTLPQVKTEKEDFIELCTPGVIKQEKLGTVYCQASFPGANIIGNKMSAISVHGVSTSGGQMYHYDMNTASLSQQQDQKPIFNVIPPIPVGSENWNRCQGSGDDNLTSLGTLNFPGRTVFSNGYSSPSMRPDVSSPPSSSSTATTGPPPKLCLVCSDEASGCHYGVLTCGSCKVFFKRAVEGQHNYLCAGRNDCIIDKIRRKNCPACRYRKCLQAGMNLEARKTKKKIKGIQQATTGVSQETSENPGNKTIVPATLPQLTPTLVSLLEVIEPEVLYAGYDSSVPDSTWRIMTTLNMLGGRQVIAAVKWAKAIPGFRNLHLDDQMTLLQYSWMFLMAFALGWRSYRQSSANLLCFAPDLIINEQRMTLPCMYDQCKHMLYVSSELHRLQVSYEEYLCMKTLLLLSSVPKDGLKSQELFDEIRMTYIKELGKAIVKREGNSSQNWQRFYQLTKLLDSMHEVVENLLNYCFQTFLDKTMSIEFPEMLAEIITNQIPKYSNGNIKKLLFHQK
Ubiquitin carboxyl-terminal hydrolase 1 (Homo sapiens), sequence (O94782 whole entry, looked up): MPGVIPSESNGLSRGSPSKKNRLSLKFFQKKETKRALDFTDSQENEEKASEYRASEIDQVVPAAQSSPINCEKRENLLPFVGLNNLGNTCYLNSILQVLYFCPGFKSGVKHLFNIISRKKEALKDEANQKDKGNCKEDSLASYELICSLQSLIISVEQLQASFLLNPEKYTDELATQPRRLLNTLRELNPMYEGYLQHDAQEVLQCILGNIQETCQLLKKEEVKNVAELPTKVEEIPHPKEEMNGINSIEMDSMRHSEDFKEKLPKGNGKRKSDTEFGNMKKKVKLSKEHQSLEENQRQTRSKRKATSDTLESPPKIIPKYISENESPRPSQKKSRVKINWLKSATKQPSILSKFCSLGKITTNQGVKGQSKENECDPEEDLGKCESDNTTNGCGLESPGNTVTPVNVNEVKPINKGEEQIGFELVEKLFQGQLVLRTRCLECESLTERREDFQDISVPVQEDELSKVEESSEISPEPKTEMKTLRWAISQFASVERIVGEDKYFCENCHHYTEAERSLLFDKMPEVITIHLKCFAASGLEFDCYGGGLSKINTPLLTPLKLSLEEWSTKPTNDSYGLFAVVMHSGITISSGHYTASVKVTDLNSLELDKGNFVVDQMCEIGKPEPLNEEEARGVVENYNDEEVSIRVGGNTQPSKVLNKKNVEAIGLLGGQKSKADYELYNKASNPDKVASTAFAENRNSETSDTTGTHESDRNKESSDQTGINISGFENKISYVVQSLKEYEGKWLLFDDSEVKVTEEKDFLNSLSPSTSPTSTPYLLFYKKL
Guanine nucleotide-binding protein G(i) subunit alpha-1 (Homo sapiens), sequence (P63096 whole entry, looked up): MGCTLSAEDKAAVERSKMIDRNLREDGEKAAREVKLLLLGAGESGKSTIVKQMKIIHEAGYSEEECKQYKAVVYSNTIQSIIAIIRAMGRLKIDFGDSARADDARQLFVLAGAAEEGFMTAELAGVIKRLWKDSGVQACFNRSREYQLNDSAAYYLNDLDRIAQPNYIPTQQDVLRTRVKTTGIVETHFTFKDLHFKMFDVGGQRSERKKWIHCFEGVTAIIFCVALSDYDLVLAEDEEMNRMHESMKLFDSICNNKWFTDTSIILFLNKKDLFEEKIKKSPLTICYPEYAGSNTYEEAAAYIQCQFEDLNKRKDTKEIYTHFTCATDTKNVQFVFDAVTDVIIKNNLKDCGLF
3',5'-cyclic-AMP phosphodiesterase 4B (Homo sapiens), sequence (Q07343 whole entry, looked up): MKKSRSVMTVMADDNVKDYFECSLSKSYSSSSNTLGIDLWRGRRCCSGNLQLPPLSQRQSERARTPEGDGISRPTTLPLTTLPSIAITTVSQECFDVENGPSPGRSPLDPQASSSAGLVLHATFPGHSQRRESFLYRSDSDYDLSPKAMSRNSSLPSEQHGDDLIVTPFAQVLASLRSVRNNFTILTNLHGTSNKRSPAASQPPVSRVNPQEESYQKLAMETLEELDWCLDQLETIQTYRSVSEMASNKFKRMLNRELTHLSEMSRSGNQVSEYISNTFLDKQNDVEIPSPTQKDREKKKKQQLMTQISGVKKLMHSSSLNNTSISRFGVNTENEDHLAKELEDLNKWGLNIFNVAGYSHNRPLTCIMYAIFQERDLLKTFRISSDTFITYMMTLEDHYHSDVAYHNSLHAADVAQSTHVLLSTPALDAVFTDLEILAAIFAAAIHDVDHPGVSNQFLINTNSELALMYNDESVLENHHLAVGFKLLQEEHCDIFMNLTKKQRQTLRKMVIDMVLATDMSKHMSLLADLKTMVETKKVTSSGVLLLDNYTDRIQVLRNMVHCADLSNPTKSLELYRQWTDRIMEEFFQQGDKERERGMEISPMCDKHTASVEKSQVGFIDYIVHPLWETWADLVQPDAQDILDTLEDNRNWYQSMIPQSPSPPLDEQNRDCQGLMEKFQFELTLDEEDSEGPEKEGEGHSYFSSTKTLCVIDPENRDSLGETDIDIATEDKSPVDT
Cytochrome P450 2C19 (Homo sapiens), sequence (P33261 whole entry, looked up): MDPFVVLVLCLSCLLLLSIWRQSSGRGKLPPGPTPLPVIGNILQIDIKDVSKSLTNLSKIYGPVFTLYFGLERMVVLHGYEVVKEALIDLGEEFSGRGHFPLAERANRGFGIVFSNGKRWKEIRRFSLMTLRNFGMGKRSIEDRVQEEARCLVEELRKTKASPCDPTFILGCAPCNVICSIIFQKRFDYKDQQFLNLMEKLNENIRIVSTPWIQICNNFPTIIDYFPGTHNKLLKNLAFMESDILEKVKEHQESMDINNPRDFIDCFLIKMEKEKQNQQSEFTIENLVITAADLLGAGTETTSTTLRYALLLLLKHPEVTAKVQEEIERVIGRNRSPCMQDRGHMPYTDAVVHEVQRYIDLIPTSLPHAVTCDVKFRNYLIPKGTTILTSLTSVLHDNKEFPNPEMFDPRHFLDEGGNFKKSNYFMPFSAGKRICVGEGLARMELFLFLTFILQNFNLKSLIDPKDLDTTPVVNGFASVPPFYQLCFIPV
Alpha-galactosidase A (Homo sapiens), sequence (P06280 whole entry, looked up): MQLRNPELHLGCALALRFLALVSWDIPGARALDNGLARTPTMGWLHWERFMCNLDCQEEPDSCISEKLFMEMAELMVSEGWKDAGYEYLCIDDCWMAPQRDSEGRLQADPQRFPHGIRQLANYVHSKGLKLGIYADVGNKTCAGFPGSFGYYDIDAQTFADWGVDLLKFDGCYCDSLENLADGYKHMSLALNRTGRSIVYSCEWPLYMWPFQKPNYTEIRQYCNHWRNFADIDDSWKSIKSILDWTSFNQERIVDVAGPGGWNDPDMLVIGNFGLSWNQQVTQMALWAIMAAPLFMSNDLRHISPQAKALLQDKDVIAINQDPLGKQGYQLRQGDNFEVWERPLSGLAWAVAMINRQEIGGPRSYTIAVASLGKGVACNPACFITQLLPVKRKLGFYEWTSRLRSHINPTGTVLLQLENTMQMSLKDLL
Pyruvate kinase (Leishmania mexicana), sequence (Q27686 2-499 E452W): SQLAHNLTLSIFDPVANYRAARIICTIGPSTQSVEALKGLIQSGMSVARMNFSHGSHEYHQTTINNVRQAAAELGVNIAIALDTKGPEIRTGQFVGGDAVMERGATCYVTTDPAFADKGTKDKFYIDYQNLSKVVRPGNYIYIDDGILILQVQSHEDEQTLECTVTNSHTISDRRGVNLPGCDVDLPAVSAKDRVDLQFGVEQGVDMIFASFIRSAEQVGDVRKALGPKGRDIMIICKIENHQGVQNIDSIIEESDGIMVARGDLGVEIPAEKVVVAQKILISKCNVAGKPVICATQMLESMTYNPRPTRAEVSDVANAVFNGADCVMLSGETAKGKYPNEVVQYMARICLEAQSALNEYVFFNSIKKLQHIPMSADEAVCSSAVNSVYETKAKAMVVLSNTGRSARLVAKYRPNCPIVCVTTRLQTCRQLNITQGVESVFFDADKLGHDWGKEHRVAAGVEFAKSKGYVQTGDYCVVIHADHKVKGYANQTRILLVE

On to `C[C@@H](/C=C\c1cccc(Oc2ccc(F)cc2)c1)N(O)C(N)=O`, for which the activity change, negative = inhibition in [1] was -29.9% (inactive); in assay [3], -4.07% (inactive). Besides, the Potency in assay [2] is 1 µM (active) and 158 nM (active); in assay [5], > 46 µM (inactive); in [6], > 46 µM (inactive); in assay [9], 1.58 µM (active) and 3.98 µM (active). Further, the activity, negative = inhibition in assay [4] was 13.8% (inactive). The Potency result in [7], in assay [10], in [11], in assay [14], in assay [15] and in assay [16] was “inactive” each time. Besides, the result in [8], in assay [12] and in assay [13] was inactive.

On to `O=C1CC[C@H](C(=O)O)N1`, for which the Potency result in [15] and in [16] was “inactive” each time.

Turning to `Cc1ccc(-c2nn(C(C)(C)C)c3ncnc(N)c23)cc1`, the Potency entry in assay [15] and in assay [16] was “inactive” in each case.

As to `CCCCC/C=C\C/C=C\C/C=C\C/C=C\CCCC(=O)O`, the Potency entry in [17] was “inactive”. In addition, the activity change, negative = inhibition in assay [15] is 3.96% [at 6.83 µM] (inactive); in assay [16], 40.9% [at 3.88 µM] (inactive).

Turning to `CCOC(=O)[C@@]12C[C@@H]1/C(=N/O)c1ccccc1O2`, the activity change, negative = inhibition in assay [1] is -6.63% (inactive); in assay [3], -7.55% (inactive). For the same compound, the Potency was 3.98 µM (active) and 316 nM (active) in assay [2]; > 46 µM (inactive) in assay [5]; > 46 µM (inactive) in assay [6]. The activity, negative = inhibition in assay [4] is -6.6% (inactive). Besides, the Potency entry in assay [18], in assay [7], in assay [10], in assay [11], in [19] and in assay [14] was “inactive” each time. Also, the Potency entry in [15] and in [16] was “inactive” throughout. Further, the result in assay [8], in [12] and in assay [13] was inactive.

As to `C[C@](N)(COP(=O)(O)O)C(=O)O`, the values for the Potency in [5] and in [16] were > 46 µM (inactive) and 31.6 µM (active), respectively. The Potency result in [18], in assay [19], in assay [14] and in assay [15] was “inactive” each time. Besides, in assay [20], the activity change, negative = inhibition is 4.7% (inactive). Besides, the max response in assay [20] (setting [21]) turned out to be 16.3%; in assay [20] (setting [22]), 21.4%.

Regarding `NC(N)=NCCC[C@@H](N)C(=O)O`, the activity change, negative = inhibition in assay [20] is -2.14% (inactive). Also, the max response is -17.8% in assay [20] (setting [21]) and -21.4% in assay [20] (setting [22]). The Potency result in [19], in assay [14], in assay [15] and in [16] was “inactive” throughout.
